Screening results from PubChem.
VDR inhibitor: inhibitors of human vitamin D receptor; hit rate 0.93% among 400,000; VDR-SRC2-3 peptide fluorescence polarization, 2 h; Potency, µM, actives largely listed as inhibitors; P11473
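After 23 nl compound addition and a short centrifugation, plates sat for 2 hours at ambient temperature; polarization of fluorescence then indicated loss of VDR binding to peptide SRC2-3.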
Vif-APOBEC3F blk: blocks the Vif interaction with APOBEC3F | Potency, µM (doses to about 46.1 µM) | hit rate 0.2% among 390,000 | HeLa A3F-eYFP + Vif (tagged APOBEC3F with the HIV-1 protein that degrades it), YFP fluorescence increase; note: nearly all actives have a fitted effect of over 65% in size
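HeLa cells stably expressing A3F-eYFP plus Vif, plated and incubated overnight at 37 deg C, then exposed to compounds overnight at 37 deg C. Blocked degradation read as raised yellow fluorescence (Ex 488/Em 500-530).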
rTrxR1 inhibitor: rat TrxR1 inhibition; O89049; recombinant rTrxR1, NADPH fluorescence consumption, selenite substrate; Potency, µM (doses to about 114 µM), usual class: inhibitors; hit rate 1% among 390,000; note: nearly all actives have a fitted effect of over 65% in size
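Rat TrxR1 (90 nM in the dispensed reagent) was pre-reduced with 400 uM NADPH for 5 min at room temperature, then incubated with compound for 15 min. After 400 uM selenite was added, NADPH fluorescence (Ex 340/Em 450 nm) was followed for 8 min.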
TrxR1 substrate: rat thioredoxin reductase 1 substrate activity | AID 588456 | Potency, µM (series often up to 114 µM) | hit rate 0.01% among 390,000 | O89049 | purified TrxR1 substrate turnover, NADPH consumption readout; note: nearly all actives have a fitted effect of over 50% in size
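Rat TrxR1, dispensed at 90 nM, was prereduced with 400 uM NADPH (final) for 5 min at ~22 deg C, then incubated with compound 15 min before 400 uM selenite. A first-read NADPH fluorescence drop versus no-compound background flagged substrates.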
Vif-A3G inh: blocks the Vif interaction with human APOBEC3G; HeLa A3G-eYFP + Vif (tagged APOBEC3G with the HIV-1 protein that degrades it), YFP fluorescence, overnight; Potency, µM (highest dose often 46.1 µM), actives largely listed as inhibitors; hit rate 0.076% among 410,000; note: nearly all actives have a fitted effect of over 60% in size
Target sequence (Q9HC16 whole entry, looked up): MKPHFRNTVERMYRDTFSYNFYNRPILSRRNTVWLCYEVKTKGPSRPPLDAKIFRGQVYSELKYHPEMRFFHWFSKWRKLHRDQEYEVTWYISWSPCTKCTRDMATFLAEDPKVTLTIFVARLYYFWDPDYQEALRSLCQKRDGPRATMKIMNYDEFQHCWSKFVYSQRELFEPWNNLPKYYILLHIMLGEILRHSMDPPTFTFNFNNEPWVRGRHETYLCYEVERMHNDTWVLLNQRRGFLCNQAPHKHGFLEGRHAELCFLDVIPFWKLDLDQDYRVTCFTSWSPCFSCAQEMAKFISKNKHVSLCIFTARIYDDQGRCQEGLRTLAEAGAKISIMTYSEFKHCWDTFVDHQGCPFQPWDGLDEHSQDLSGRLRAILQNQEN
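Read-out is eYFP fluorescence (Ex 488/Em 500-530) from Vif-expressing HeLa A3G-eYFP cells; more signal means A3G escaped Vif-mediated degradation. Cells plated overnight, compound pinned in, incubated overnight at 37 deg C.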
Numbers stand for hits; . = inactive; ? = inconclusive; / = no result shown; ! = repeats disagree; [ ] = remark or other dose. Shown are actives, neighbours in structure and some others; about 1.8% of the full set was active somewhere. Calls come from the whole dose curve; as a rule, active = well fitted curve in the direction sought with a large enough effect; inconclusive = small, poorly fitted or top-dose-only effect, or another doubt; inactive = no such curve, though single readings can be large; an effect the other way counts as inactive or inconclusive.

SMILES	VDR inhibitor	Vif-APOBEC3F blk	rTrxR1 inhibitor	TrxR1 substrate	Vif-A3G inh
Cc1ccc(NC(=S)NC(C)CCc2ccccc2)cc1C (centres undefined)	.	.	.	.	.
CCOc1ccccc1NC(=O)Nc1ccc2c(c1)OCO2	.	.	.	.	.
CCCN1CCc2c(sc(NC(=O)c3ccc(S(=O)(=O)N4CCN(C(=O)OCC)CC4)cc3)c2C(N)=O)C1	.	10µM	.	.	?
O=[N+]([O-])c1ccc(/C=N/NS(=O)(=O)c2ccc(Cl)cc2)o1	.	.	14µM	.	.
C/C=C1\COC(C(=O)NCCCN2CCCC2=O)(C(F)(F)F)C=C1C=C(C)C (centres undefined)	?	.	3.2µM	.	.
COc1cc2c(NC3CCN(C)CC3)nc(N3CCCN(C)CC3)nc2cc1OCCCCCN(C)C	/	/	?	.	.
CCOC(=O)c1sc(N)c(C(=O)OCC)c1C	.	.	.	.	.
O=C(CSc1nc(=O)[nH]c2c1CCCC2)Nc1ccccc1C(F)(F)F	.	.	.	.	.
CC1(C)Cc2c(C#N)c(N3CCN(C(=O)c4ccco4)CC3)nc(-c3ccco3)c2CS1	?	.	7.08µM	.	.
CC(/C=C/c1ccco1)=N\NC(=O)c1cc(C)[nH]n1	.	.	16µM	.	.
O=C(CSc1nccn1Cc1ccc(F)cc1)Nc1ccc2c(c1)OCCO2	.	.	.	.	.
COC(=O)c1ccc(NC(=O)CC2C(=O)N(c3cccc(OC)c3)C(=O)N2Cc2ccco2)cc1 (centres undefined)	.	.	.	.	.
Cc1cccc(NC(=S)NNC(=S)NCc2ccccc2)c1	89.1µM	.	.	.	.
CCOc1ccc(-c2csc(NC(=O)c3cccc(N4C(=O)CCC4=O)c3)n2)cc1	.	.	.	.	.
O=C(NC(NNc1ccc([N+](=O)[O-])cc1)(C(F)(F)F)C(F)(F)F)c1ccccc1Cl	79.4µM	.	3.16µM	.	.
COc1cc2c(cc1OC)C(c1c(Cl)cccc1Cl)=NCC2	/	/	/	/	.
C#CC(=O)CC1(CN(Cc2ccccc2)C(=O)OC(C)(C)C)CCCCC1	?	.	2µM	.	.
Brc1ccc2c(ccc[n+]2CCc2ccccc2)c1	/	/	.	.	.
COc1cc2c(cc1OC)C1=C(C#N)COCN1CC2	.	.	13µM	.	.
CCOC(=O)NC1(NCc2ccccc2)Oc2ccccc2O1	.	.	32µM	.	.
COc1cc2[nH]c(=S)nc(Nc3ccc(NC(C)=O)cc3)c2cc1OC	?	.	10µM	.	.
CC(C)(C)c1ccc(O)c(N=Cc2cccc([N+](=O)[O-])c2)c1	/	/	.	.	/
C[n+]1ccc(/C=C/c2c[nH]c3ccc(F)cc23)cc1	.	10µM	.	.	8.91µM
Cc1cccc(-n2c(C)cc(C(=O)C(=O)Nc3ccccc3F)c2C)c1C	.	.	.	.	.
Cc1ccc(CNC(=O)CSc2ccsc2[N+](=O)[O-])cc1	.	.	50.1µM	.	.
SMILES	VDR inhibitor	Vif-APOBEC3F blk	rTrxR1 inhibitor	TrxR1 substrate	Vif-A3G inh
CC(=O)Nc1ccc(NC(=S)NC(=O)C2CCCC2)cc1	.	.	?	.	.
C(=Nc1ccc(/C=C/c2ccnc3ccccc23)cc1)c1ccco1	/	/	.[0.0914 µM]	.	.
COc1ccccc1CN1COc2ccc3c(oc(=O)c4ccccc43)c2C1	.	.	.	.	.
CCc1ccc(/C=C/C(=O)c2cc(Br)ccc(=O)c2O)cc1	20µM	.	?	.	.
Cc1ccc(CN2CCCN(C)CC2)c(C)c1	79µM	.	.	.	.
O=C(/C=C/c1cccc(O)c1)c1cccnc1	56.2µM	.	?	.	.
COC(=O)C1=CO[C@@H](C)[C@@H]2CN3CCc4c([nH]c5ccccc45)[C@@H]3C[C@H]12	.	/	/	/	/
Cc1ccc2c(c1C)NC(=O)CC(c1ccccc1O)=N2	.	11µM	.	.	.
COc1cc2[nH]c3c(Cl)ncnc3c2cc1OC	.	.	.	.	.
C/C=C\C=C/C(=O)Nc1cccc(C2=NOC3(C2)C[C@@H](C(N)=O)N(C(=O)/C=C/CC)C3)c1 (some centres undefined)	.	.	15.8µM	.	.
COc1cc(C)c(C)cc1S(=O)(=O)Nc1cccc(-c2ccc(N3CCOCC3)nn2)c1	.	.	.	.	.
Cc1ccc(NC(=S)NNC(=S)Nc2ccc(C)cc2)cc1	79.4µM	.	.	.	?
O=S(=O)([N-]c1nc2ccccc2nc1-[n+]1ccccc1)c1ccccc1	.	?	.	.	.
CCC(Cc1c(I)cc(I)c(O)c1I)C(=O)O (centres undefined)	31.6µM	/	/	/	/
CN(C)c1ccc(/C=C2\C=Cc3ccccc32)cc1N	/	/	.	.	.
CCN1CCN(C(c2ccccc2)c2c(O)cc(C)n(CCOC)c2=O)CC1 (centres undefined)	.	.	?	.	.
Cc1cc(C)nc(NC(=S)NC(=O)c2ccccc2F)n1	.	.	.	.	.
C/C(=C1/C=Nc2ccccc21)c1ccc(N(C)C)cc1	/	/	.	.[0.0914 µM]	.
COc1cccc2cc(C(=O)C3=C(O)C(=O)N(c4cc(C)on4)C3c3cccs3)oc12 (centres undefined)	.	.	50.1µM	.	.
COc1ccccc1NC(=S)NC(=O)/C=C/c1ccco1	?	.	20µM	.	.
N[C@@H](CO)C(=O)NNCc1ccc(O)c(O)c1O	31.6µM	/	/	/	/
Cc1ccc(-c2nc3ccccc3n2C)o1	.	.	22µM	.	.
CC[C@H](C)[C@H](NC(=O)[C@H](Cc1cnc[nH]1)NC(=O)[C@@H](NC(=O)[C@H](CCCNC(=N)N)NC(=O)[C@H](CCCCN)NC(=O)[C@H](CCCNC(=N)N)NC(=O)[C@H](CCCCN)NC(=O)[C@@H](N)CC(N)=O)[C@@H](C)CC)C(=O)NCC(=O)N1CCC[C@H]1C(=O)NCC(=O)N[C@@H](CCCNC(=N)N)C(=O)N[C@@H](C)C(=O)N[C@@H](Cc1ccccc1)C(=O)N[C@@H](Cc1ccc(O)cc1)C(=O)N[C@H](C(=O)N[C@H](C(=O)N[C@@H](CCCCN)C(=O)N[C@@H](CC(N)=O)C(=O)N[C@H](C(=O)N[C@H](C(=O)NCC(=O)N[C@H](C(=O)N[C@H](C(=O)N[C@@H](CS)C(=O)O)[C@@H](C)CC)[C@@H](C)O)[C@@H](C)CC)[C@@H](C)CC)[C@@H](C)O)[C@@H](C)O	.	/	/	/	/
CCCCCCCCCCCCOC(=O)N1CCN(/[N+]([O-])=N/Oc2ccc([N+](=O)[O-])cc2[N+](C)=O)CC1	/	/	50.1µM	.[0.457 µM]	.
O=S(=O)([N-]c1nc2ccccc2nc1-[n+]1ccc(-c2ccncc2)cc1)c1ccccc1	.	3.55µM	.	.	.
SMILES	VDR inhibitor	Vif-APOBEC3F blk	rTrxR1 inhibitor	TrxR1 substrate	Vif-A3G inh
Cc1ccc(N2C(S)=C(C#N)C(=O)NC2c2cccs2)cc1 (centres undefined)	25.1µM	.	.	.	.
CC1(C)COC(c2cc([N+](=O)[O-])ccc2Cl)=N1	.	.	.	.	.
CCCCCCCCCCCCCCCCC(C(=O)O)C(O)(CC(=O)O)C(=O)O (centres undefined)	10µM	/	/	/	/
CCN(CC)CCN(C(=O)CCOc1ccccc1)c1nc2c(F)cc(F)cc2s1	.	.	11µM	.	.
COc1cc([N+](=O)[O-])ccc1-c1ccc(/C=N\n2cnnc2)o1	.	.	.	.[2.29 µM]	.
COc1cccc(Oc2c(C)oc3c(CN4CCCCC4)c(O)ccc3c2=O)c1	.	.	44.7µM	.	.
C=C(C)C(=O)Nc1cccc(C2=NOC3(C2)C[C@@H](C(N)=O)N(C(=O)C(=C)C)C3)c1 (some centres undefined)	.	.	.	.	.
